Results filed as inconclusive are left out. Active and inactive are the calls of the source. Calls follow the shape of the dose curve; as a rule, active = well fitted cell-killing curve with a large enough effect; inconclusive = small, poorly fitted or top-dose-only effect, or effect the other way; inactive = no such curve, though single readings can be large or run the other way.
Test system: PA-1
Assay: Confirmatory qHTS for gynecologic anti-cancer compounds from libraries of approved drugs and bioactive compounds; also: nearly all actives have a fitted effect of over 55% in size
Details: gynecologic cancer cell panel viability, ATPlite luminescence, 48 h; series mostly up to 57.6 µM; activity change, negative = viability loss: at the top concentration
Summary of the method: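 Cells (1,000/well) were plated, left 16 h at 37 C/5% CO2, then given compound at 11 concentrations (1:3) from 57.5 uM to 0.977 nM for 48 h. ATPlite luminescence after 15 min at room temperature gave IC50 values.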
% is scaled to controls: 0 for no effect and ±100 for the full control effect; potency is read from the fitted curve at half-maximal effect.

SMILES | Potency | activity change, negative = viability loss
CCS(=O)(=O)N1CCN(c2ccc(Nc3ncc(C(N)=O)c(NC4CC4)n3)cc2)CC1 | 3.85 µM (active) | 
O=C1c2c(O)ccc(O)c2C(=O)c2c(NCCNCCO)ccc(NCCNCCO)c21 | 0.432 µM (active) | 
CNCc1ccc(-c2[nH]c3cc(F)cc4c3c2CCNC4=O)cc1 | 19.3 µM (active) | 
Cn1c(=O)c(F)c(Nc2ccc(I)cc2F)c2c(=O)n(CC(O)CO)cnc21 (stereo unspecified) | 2.17 µM (active) | 
C[C@]12CCC(=O)C=C1[C@@H]1C[C@@H]1[C@H]1[C@@H]3[C@@H]4C[C@@H]4[C@@]4(CCC(=O)O4)[C@@]3(C)CC[C@@H]12 |  | -22.8% (inactive)
NS(=O)(=O)c1ccc(Nc2nc(OCC3CCCCC3)c3[nH]cnc3n2)cc1 |  | 35.2% (inactive)

From PubChem BioAssay AID1345085 (National Center for Advancing Translational Sciences (NCATS), 2018)
